Reference: PubChem BioAssay (NCATS)
Inconclusive results are not listed. Where a call stands in place of a potency, no number is given. Unmarked numbers belong to inactive results. Active and inactive are the calls of the source. Calls follow the shape of the dose curve; as a rule, active = well fitted curve in the direction sought with a large enough effect; inconclusive = small, poorly fitted or top-dose-only effect, or another doubt; inactive = no such curve, though single readings can be large; an effect the other way counts as inactive or inconclusive.

Experiments:
[1] = biological target: Cellular tumor antigen p53 (Homo sapiens) (UniProt P04637); test: Primary qHTS for small molecule compounds that upregulate eGFP-tagged delta133p53alpha (in N-terminal) cells. (AID 2060322); conditions: NCI-H358 eGFP-delta133p53alpha fluorescence, 24 h; activation: stronger effect = higher value; also: nearly all actives have a fitted effect of over 75% in size; also: potency is read from the fitted curve at half-maximal effect; as to activation: series mostly up to about 56 µM
Cellular tumor antigen p53 (Homo sapiens), sequence (P04637 whole entry, looked up): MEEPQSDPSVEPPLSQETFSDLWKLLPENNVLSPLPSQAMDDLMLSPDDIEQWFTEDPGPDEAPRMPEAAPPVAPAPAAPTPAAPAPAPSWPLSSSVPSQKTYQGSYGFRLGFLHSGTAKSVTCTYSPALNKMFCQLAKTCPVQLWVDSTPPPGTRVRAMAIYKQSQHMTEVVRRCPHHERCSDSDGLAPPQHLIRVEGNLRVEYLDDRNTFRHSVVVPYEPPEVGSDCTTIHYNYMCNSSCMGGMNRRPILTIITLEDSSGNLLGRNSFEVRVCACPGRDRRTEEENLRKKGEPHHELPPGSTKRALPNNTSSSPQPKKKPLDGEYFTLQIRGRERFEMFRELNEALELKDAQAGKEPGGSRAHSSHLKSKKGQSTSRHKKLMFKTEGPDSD
How it was run: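 NCI-H358 cells pre-induced 24 h with 10 ng/ml doxycycline to express N-terminal eGFP-delta133p53alpha, then dosed 24 h at 37C without doxycycline; fixed, Hoechst-stained, GFP intensity by laser scanning cytometry, normalized to DMSO (0%) and 57.5 uM 5-azacytidine (100%).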

[2] = biological target: Aldehyde dehydrogenase, mitochondrial (Homo sapiens) (UniProt P05091); test: qHTS for Inhibitors of the Aldehyde Dehydrogenase Family (ALDH2) Primary screen (AID 2061308); also: nearly all actives have a fitted effect of over 55% in size
[3] = biological target: Retinaldehyde dehydrogenase 3 (Homo sapiens) (UniProt P47895); test: qHTS for Inhibitors of the Aldehyde Dehydrogenase Family (ALDH1A3) Primary screen (AID 2061315)

## CC1=CCC2C(C)(C)CCC[C@]2(C)[C@@]12CC[C@](C)(CC(=O)O)O2 (stereo partly specified)
[1]
  activation: 27.5%
[2]
  Potency: inactive
[3]
  Potency: inactive

## CC1(C)CC[C@]2(C(=O)O[C@@H]3O[C@H](CO)[C@@H](O)[C@H](O)[C@H]3O)CC[C@]3(C)C(=CCC4[C@@]5(C)CC[C@H](O[C@@H]6O[C@H](C(=O)O)[C@@H](O[C@@H]7O[C@H](CO)[C@@H](O)[C@H](O)[C@H]7O)[C@H](O)[C@H]6O[C@@H]6O[C@H](CO)[C@@H](O)[C@H](O)[C@H]6O)C(C)(C)C5CC[C@]43C)C2C1 (stereo partly specified)
[1]
  activation: -29.8%
[2]
  Potency: inactive
[3]
  Potency: inactive

## CC(C(=O)O)C1CCC2(C)C3C(=O)C=C4C(CCC(=O)C4(C)C)C3(C)CCC12C (stereo unspecified)
[1]
  activation: -15.2%
[2]
  Potency: inactive
[3]
  Potency: inactive

## O=c1[nH]c2ccc(C#CCN3CCC(Cc4ccccc4)CC3)cc2[nH]1
[1]
  activation: -3.57%
[2]
  Potency: inactive
[3]
  Potency: inactive

## C[C@@H]1O[C@@H](OC[C@H]2O[C@@H](OCc3ccccc3)[C@H](O)[C@@H](O)[C@@H]2O)[C@H](O)[C@H](O)[C@H]1O
[1]
  activation: 15.3%
[2]
  Potency: inactive
[3]
  Potency: inactive

## COc1c2c(c(C)c3c1C(=O)OC3)O[C@@]1(C)CCC3(C(C)(C)O)OC(=O)CC[C@]3(C)[C@H]1C2 (stereo partly specified)
[1]
  activation: 4.58%
[2]
  Potency: inactive
[3]
  Potency: inactive

## N#Cc1cnc2cnc(NCc3cccnc3)cc2c1Nc1ccc(F)c(Cl)c1
[1]
  Potency: 2690 nM (active)
[2]
  Potency: inactive
[3]
  Potency: inactive

## CC1(C)CC[C@]2(C(=O)O)CC[C@]3(C)C(=CCC4[C@@]5(C)C[C@@H](O)[C@H](O)[C@@](C)(CO)C5[C@H](O)C[C@]43C)[C@@H]2C1 (stereo partly specified)
[1]
  activation: -19.8%
[2]
  Potency: inactive
[3]
  Potency: inactive

## COC(=O)c1cc(CN2CCN(C(=N)N)CC2)cc(C(=O)N2CCN(C(=O)c3ccc(C(=N)N)cc3)CC2)c1
[1]
  activation: 1%
[2]
  Potency: inactive
[3]
  Potency: inactive

## C=C1[C@@H]2CC[C@@]3(C)[C@H](c4ccoc4)OC(=O)C[C@]13O[C@H]1CC(=O)C(C)(C)[C@H](C(O)C(=O)OC)[C@]12C (stereo partly specified)
[1]
  activation: 8.04%
[2]
  Potency: inactive
[3]
  Potency: inactive

## C/C1=C\CC[C@]2(C)O[C@H]2C(=O)c2c(C)coc2C1
[1]
  activation: 20.5%
[2]
  Potency: inactive
[3]
  Potency: inactive

## CC(C)C[C@H](NC(=O)[C@@H]1O[C@H]1C(=O)O)C(=O)NCCCCN=C(N)N
[1]
  activation: -8.33%
[2]
  Potency: inactive
[3]
  Potency: inactive

## N#C[C@@H]1C[C@H](F)CN1C(=O)CNC1[C@H]2CN(C(=O)c3ccc(F)cc3)C[C@@H]12 (stereo partly specified)
[1]
  activation: -1%
[2]
  Potency: inactive
[3]
  Potency: inactive

## CC1=CC(=O)C2C(C)(C)CC(O)CC2(C)C1CO (stereo unspecified)
[1]
  activation: -17.6%
[2]
  Potency: inactive
[3]
  Potency: inactive

## OC[C@H]1O[C@@H](OCCc2ccccc2)[C@H](O)[C@@H](O)[C@@H]1O
[1]
  activation: -2.29%
[2]
  Potency: inactive
[3]
  Potency: inactive

## CC1(C)CC[C@]2(C(=O)O)[C@H](O)C[C@]3(C)C(=CCC4[C@@]5(C)CC[C@H](O[C@@H]6O[C@H](CO[C@@H]7OC[C@H](O)[C@H](O)[C@H]7O[C@@H]7OC[C@@H](O)[C@H](O)[C@H]7O)[C@@H](O)[C@H](O)[C@H]6O[C@@H]6O[C@H](CO)[C@@H](O)[C@H](O)[C@H]6O)C(C)(C)C5CC[C@]43C)[C@@H]2C1 (stereo partly specified)
[1]
  activation: -17.6%
[2]
  Potency: inactive
[3]
  Potency: inactive

## C=C1C(=O)O[C@@H]2[C@H]1CC[C@H](C)C(CCC(=O)O)C2(C)O (stereo partly specified)
[1]
  Potency: 23900 nM (active)
[2]
  Potency: inactive
[3]
  Potency: inactive

## Cc1cc2c(F)c(Oc3ncnn4cc(OCC(C)O)c(C)c34)ccc2[nH]1 (stereo unspecified)
[1]
  activation: -26.8%
[2]
  Potency: inactive
[3]
  Potency: inactive

## C[C@@H](Nc1cc(NS(=O)(=O)N2CCC2)nc(SCc2cccc(F)c2F)n1)[C@@H](O)CO
[1]
  activation: -20.5%
[2]
  Potency: inactive
[3]
  Potency: inactive

## COc1ccc(CNC(=O)c2cc(-c3cncc(C)c3)ncc2-c2nccs2)nc1OC
[1]
  activation: 0.477%
[2]
  Potency: inactive
[3]
  Potency: inactive

## COc1ncc2cc(C(=O)Nc3cc(C(=O)NCc4cccc(Cl)c4)ccc3Cl)c(=O)[nH]c2n1
[1]
  Potency: 2690 nM (active)
[2]
  Potency: inactive
[3]
  Potency: inactive

## C[C@@H]1O[C@@H](O[C@H]2[C@H](OC(=O)[C@]34CCC(C)(C)C[C@H]3C3=CCC5[C@@]6(C)CC[C@H](O[C@@H]7O[C@H](CO[C@@H]8OC[C@H](O)[C@H](O)[C@H]8O)[C@@H](O)[C@H](O)[C@H]7O)C(C)(C)C6CC[C@@]5(C)[C@]3(C)C[C@H]4O)OC[C@@H](O)[C@@H]2O)[C@H](O)[C@H](O[C@@H]2OC[C@](O)(CO)[C@H]2O)[C@H]1O[C@@H]1OC[C@H](O)[C@H](O[C@@H]2OC[C@@H](O)[C@H](O)[C@H]2O)[C@H]1O (stereo partly specified)
[1]
  activation: 5.36%
[2]
  activity change, negative = inhibition: 7.19% [at 11.2 µM]
[3]
  activity change, negative = inhibition: 10.7% [at 11.2 µM]
